The test deals with Trichoderma virens ATCC 9645. Briefly: growth yield (OD600) with compound + IPBC relative to untreated control; higher = less growth inhibition. As to conditions: compound concentration: 100 uM, IPBC concentration: 200 ng/ml. A digest of the protocol: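 A biocide at 200 ng ml^−1 was co-applied to some wells, and library compounds were present in all test wells at 100 μM final. The wells held 100 μl of Trichoderma virens ATCC 9645 spores at 15,000 spores ml^−1 in potato dextrose broth, grown at 30 °C in 96-well plates, with OD600 read at 40 h and 72 h. Results are relative growth against the control without either agent, averaged across duplicate screens.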

Growth yield data for ten compounds are collected here from the supplement of paper PMC8007513.

Each structure is given as a SMILES string. Structures can show the parent of a compound that is named as a salt. ± gives the standard error. Screen size: about 1,300 compounds; about 130 (10%) showed an effect of 50% or more. This excerpt belongs to a sample that is enriched for strong results.

On to `CN[C@@H]1[C@H](O)[C@H](NC)[C@H]2O[C@@]3(O)C(=O)C[C@@H](C)O[C@H]3O[C@@H]2[C@H]1O` [Spectinomycin dihydrochloride] + CCCCNC(=O)OCC#CI [3-iodo-2-propynyl butylcarbamate (IPBC)], for which the growth yield is, setting by setting: (40 h) 104 ± 13%; (72 h) 103 ± 8%.

Regarding `CC(NCCC(c1ccccc1)c1ccccc1)c1ccccc1` (stereo not given) [Fendiline hydrochloride] + CCCCNC(=O)OCC#CI [3-iodo-2-propynyl butylcarbamate (IPBC)], the growth yield reads like this: (40 h) 70.37 ± 0.16%; (72 h) 93.7 ± 1.4%.

As to `Cc1ccnc(NS(=O)(=O)c2ccc(N)cc2)n1` [Sulfamerazine] + CCCCNC(=O)OCC#CI [3-iodo-2-propynyl butylcarbamate (IPBC)], the growth yield stood at 88.2 ± 6.2% (40 h) and 90.9 ± 4.7% (72 h).

In the case of `CC(C)(C)C(=O)OCOC(=O)[C@@H]1N2C(=O)[C@@H](/N=C/N3CCCCCC3)[C@H]2SC1(C)C` [Pivmecillinam hydrochloride] + CCCCNC(=O)OCC#CI [3-iodo-2-propynyl butylcarbamate (IPBC)], the growth yield runs as follows: (40 h) 57.8 ± 4.5%; (72 h) 77.2 ± 3.1%.

As for `CCC(=O)O[C@]1(C(=O)CCl)[C@@H](C)C[C@H]2[C@@H]3CCC4=CC(=O)C=C[C@]4(C)[C@@]3(F)[C@@H](O)C[C@@]21C` [Clobetasol propionate] + CCCCNC(=O)OCC#CI [3-iodo-2-propynyl butylcarbamate (IPBC)], the growth yield reads like this: (40 h) 109 ± 7.2%; (72 h) 106 ± 4.7%.

For the compound `C[C@@H]1C[C@@H]([C@H](O)CC2CC(=O)NC(=O)C2)C(=O)[C@@H](C)C1` [Cycloheximide] + CCCCNC(=O)OCC#CI [3-iodo-2-propynyl butylcarbamate (IPBC)], the growth yield amounted to 34.3 ± 2.9% (40 h) and 85.7 ± 3.2% (72 h).

`C[C@]12CC[C@H]3C(=CCc4cc(O)ccc43)[C@@H]1CCC2=O` [Equilin] + CCCCNC(=O)OCC#CI [3-iodo-2-propynyl butylcarbamate (IPBC)]: the growth yield runs as follows: (40 h) 82.4 ± 17%; (72 h) 86.8 ± 9%.

As for `C=CC[N@@+]12CC[C@@]34c5ccccc5N5/C=C6/[C@H]7C[C@H]8[C@@]9(CC[N@@+]8(CC=C)C/C7=C/CO)c7ccccc7N(/C=C(/[C@@H](C[C@@H]31)/C(=C\CO)C2)[C@H]54)[C@@H]69` [Alcuronium chloride] + CCCCNC(=O)OCC#CI [3-iodo-2-propynyl butylcarbamate (IPBC)], the growth yield by setting is: (40 h) 6.83 ± 0.16%; (72 h) 35.4 ± 3.4%.

Regarding `Cn1ccnc1S` [Methimazole] + CCCCNC(=O)OCC#CI [3-iodo-2-propynyl butylcarbamate (IPBC)], the growth yield (40 h) came out at 120 ± 16% and the growth yield (72 h) stood at 111 ± 12%.

For the compound `CNCCC(Oc1ccc(C(F)(F)F)cc1)c1ccccc1` (stereo not given) [Fluoxetine hydrochloride] + CCCCNC(=O)OCC#CI [3-iodo-2-propynyl butylcarbamate (IPBC)], the growth yield reads like this: (40 h) 71.8 ± 4.8%; (72 h) 96.9 ± 2.9%.
